Screening data: PubChem BioAssay, several laboratories
The list is not random: actives were taken first. Their share in the collection is about 3.6%.
A3A deaminase – APOBEC3A ssDNA deaminase inhibitors, primary screen, selectivity assay for APOBEC3G inhibitor project, biochemical, FAM/TAMRA oligo cleavage fluorescence; DNA dC->dU-editing enzyme APOBEC-3A (Homo sapiens), P31941; recombinant A3A, FAM/TAMRA ssDNA deamination fluorescence; inhibition, % at 20 µM; hit rate 0.41% among 330,000;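 active means at least 40% inhibition at 20 µM here, with at most 30% in a related deaminase screen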;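 further: plate controls were A3A with DMSO for no effect and wells lacking A3A enzyme for full effect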
APOBEC3G inh – APOBEC3G DNA deaminase inhibitors, primary screen, biochemical, fluorescence, single-stranded DNA substrate, uHTS. DNA dC->dU-editing enzyme APOBEC-3G (Homo sapiens), Q9HC16. recombinant A3G, ssDNA deamination FAM/TAMRA fluorescence. inhibition, % at 20 µM. hit rate 0.28% among 330,000. AID 493012, 2011;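 active means inhibition of at least 40% at 20 µM, with no more than 30% in the related APOBEC3A deaminase screen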;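 further: plate controls were DMSO wells with A3G for no effect and wells lacking A3G enzyme for full effect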
Target sequence (Q9HC16 whole entry, looked up): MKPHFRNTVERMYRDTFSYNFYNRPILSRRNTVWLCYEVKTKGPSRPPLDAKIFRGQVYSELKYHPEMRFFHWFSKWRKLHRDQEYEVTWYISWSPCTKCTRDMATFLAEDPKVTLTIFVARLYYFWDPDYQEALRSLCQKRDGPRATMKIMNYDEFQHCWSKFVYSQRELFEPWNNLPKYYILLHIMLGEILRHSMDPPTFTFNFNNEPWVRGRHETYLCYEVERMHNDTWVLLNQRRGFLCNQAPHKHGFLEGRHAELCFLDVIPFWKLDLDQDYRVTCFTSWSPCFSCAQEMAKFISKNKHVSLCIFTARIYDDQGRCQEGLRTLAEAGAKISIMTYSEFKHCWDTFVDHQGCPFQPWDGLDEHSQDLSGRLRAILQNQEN
PHOSPHO1 block – PubChem AID 1565. recombinant PHOSPHO1, absorbance phosphatase assay. hit rate 1.1% among 290,000. inhibition, % at 13.3 µM; in the data active means inhibition above about 60%
MITF act – activators of MITF-driven TRPM1 promoter reporter, primary screen, cell-based, SK-MEL-5, luciferase, single point | SK-MEL-5 TRPM1-promoter luciferase, 24 h; % of positive control, neutral wells = 0 | hit rate 0.75% among 300,000 | AID 588334, 2011 | activation, % at 12.5 µM;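 active means mean activation of at least 80% with every replicate also reaching 80%; inconclusive means mean reaches 80% but some replicate falls short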;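 further: 0% = neutral control wells and 100% = parthenolide positive control wells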
Wnt bcat act – Wnt/beta-catenin pathway activators, primary screen, cell-based, plate reader, single point | Wnt/beta-catenin reporter cell assay, activator | hit rate 1.2% among 300,000 | AID 743398, 2014 | activation, % at 9.35 µM; in the data active means activation above about 30%, passing the limit was not always enough; inconclusive means no clear call, values can overlap the other calls;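 further: 0% = neutral control wells and 100% = positive control wells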
esBAF inh – Bmi1 luciferase reporter increase in mESCs, primary screen, esBAF inhibitor project, mouse ES cells, Bmi1 luciferase knock-in, single point. 24 h; 100% = twice the neutral-well signal. reporter increase, % at 12.5 µM. hit rate 2% among 350,000. AID 602393, 2012; in the data active means activation above about 40%; inconclusive means no clear call, values can overlap the other calls;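 further: 0% = median of the plate's neutral control wells and 100% = double that signal; a rise in the Bmi1 reporter signal indicates esBAF inhibition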
An asterisk follows results filed as active; u = inconclusive; x = not tested or not shown.

SMILES | A3A deaminase | APOBEC3G inh | PHOSPHO1 block | MITF act | Wnt bcat act | esBAF inh
O=C(/C=C1\OCc2ccccc21)c1ccccc1 | x | x | x | x | 45* | x
CN1CCN(c2ccc(NC(=O)c3ccc(Br)o3)cc2)CC1 | -2 | -4 | 22 | 34 | 17 | 5
CCCCNC(=O)CCC(=O)Nc1ccc2nc(N3CCCCC3)cc(C)c2c1 | 5 | 1 | -8 | 62 | -1 | x
CCn1c(SCC(=O)NC(=O)Nc2ccc3c(c2)OCCO3)nnc1-c1cccs1 | -2 | -14 | 65* | x | x | 18
COc1ccc(C#Cc2ccc3c(c2)[C@@H]2[C@@H](CCN2S(=O)(=O)c2ccc(OC)cc2)[C@@H](CO)N3C)cc1 | x | x | x | x | x | -2
N/C(=N\OC(=O)c1ccc2c(c1)OCO2)c1cccc(Br)c1 | 17 | -6 | 54 | 116* | 17 | 67*
Cc1noc(C)c1S(=O)(=O)N(C)C[C@H]1OCCCC[C@@H](C)Oc2ccc(NS(=O)(=O)c3ccccc3)cc2C(=O)N([C@H](C)CO)C[C@@H]1C | x | x | x | x | x | 6
C[C@H](CO)N1C[C@H](C)[C@H](CN(C)Cc2ccncc2)OCCCC[C@H](C)Oc2ccc(NS(C)(=O)=O)cc2C1=O | x | x | x | x | x | -5
O=c1c2cc(-c3ccccc3)sc2nc2n1CCC2 | 2 | 12 | 38 | x | 60* | x
Cc1cc(C)n2c(SCC(=O)Nc3ccc(F)cc3)nnc2n1 | 2 | 13 | -103 | -7 | -1 | x
COc1ccc(C(C#N)=Cc2ccc(OC)c(OC)c2)cc1 | x | x | x | x | 2 | 68*
Cc1noc(C)c1C(=O)Nc1sc(C)c(-c2ccccc2)c1C#N | -1 | -5 | 21 | -12 | x | -9
Cc1cc(=O)[nH]c(N/N=C/c2ccc(C)o2)n1 | -2 | -3 | -19 | -4 | 1 | x
O=C(C[C@@H]1CC[C@H]2[C@@H](COC[C@H](O)CN2C(=O)Nc2ccc(C(F)(F)F)cc2)O1)NCC1CC1 | x | x | x | x | x | -7
CC(C)(C)c1ccc(NC(=O)c2ccccc2)c([N+](=O)[O-])c1 | 2 | -7 | 35 | 60 | 75* | 13
O=C(NC1CC1)c1ccc2c(Cl)c3c(nc2c1)CCCC3 | -4 | -7 | -13 | 71 | 22 | 47*
Cc1cc(C(=O)CSc2nnc(-c3ccco3)o2)c(C)n1-c1ccc2c(c1)OCCO2 | -5 | -5 | 92* | -19 | x | 14
O=C(Cn1cc2c(n1)CCCCC2)NC1CCCCCC1 | 0 | -7 | 2 | 54 | 5 | 47*
Cn1c(/C(C#N)=C(\O)c2cc(Cl)sc2Cl)nc2ccccc21 | -3 | -4 | 44 | -17 | -1 | 10
Cc1cccc(-c2nc(CN3CCN(Cc4cccc(F)c4)CC3)c(C)o2)c1 | -3 | -3 | -13 | 5 | 49* | 0
CC1Cc2ccccc2N1C(=O)CSc1ncc(-c2ccc(F)cc2)n1C (stereo unspecified) | 0 | -2 | -31 | 42 | 59* | 12
COc1cccc(/C=C/C(=C2\C(=O)N(c3ccccc3)N=C2C)c2ccc(Br)cc2)c1OC | x | x | x | x | 33* | -8
CCCOc1ccc(-c2cnc(N)s2)cc1 | -5 | -7 | 47 | 88* | 20 | 76*
CC(C)c1ccc(NC(=O)C2CC3CCC2C3)cc1 (stereo unspecified) | 2 | 1 | 14 | x | 11 | 57*
Cc1csc(SCC(=O)c2ccc(S(=O)(=O)N3CCOCC3)cc2)n1 | -2 | -4 | 78* | x | -3 | 2
SMILES | A3A deaminase | APOBEC3G inh | PHOSPHO1 block | MITF act | Wnt bcat act | esBAF inh
O=C(COC(=O)c1ccc(S(=O)(=O)N2CCCCC2)cc1)NC1CCCCC1 | x | x | x | x | x | 3
O=C(NCc1nnc(SCC(=O)N2CCCCC2)o1)c1c(F)cccc1F | -2 | -6 | 34 | 3 | -1 | -5
O=S(=O)(Cc1cc(-c2ccc(Cl)cc2)no1)c1ccccc1 | 3 | -6 | -27 | u | -4 | 51*
Fc1ccc(-c2nnc(-c3ccc(Cl)cc3Cl)o2)cc1 | -1 | 0 | -5 | x | 20 | 31
COc1ccc(/C=C(\NC(=O)c2ccc(OC)cc2)C(=O)Nc2cccc(C(=O)O)c2)cc1 | -5 | -9 | -12 | 3 | 9 | 46*
CN(C)C(=O)[C@H]1[C@H](CO)[C@H]2Cn3c(ccc(C4=CCCCC4)c3=O)[C@@H]1N2CC1CC1 | x | x | x | x | x | -2
